A3A deaminase = APOBEC3A ssDNA deaminase inhibitors, primary screen, selectivity assay for APOBEC3G inhibitor project, biochemical, FAM/TAMRA oligo cleavage fluorescence | DNA dC->dU-editing enzyme APOBEC-3A (Homo sapiens), P31941 | recombinant A3A, FAM/TAMRA ssDNA deamination fluorescence | inhibition, % at 20 µM | 330,000 compounds, 0.41% hits;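 active means at least 40% inhibition at 20 µM here, with at most 30% in a related deaminase screen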
PolyA inh = polyadenylation inhibitors in yeast reporter cells, primary screen, luminescence, S. cerevisiae. 300,000 compounds, 0.02% hits. S. cerevisiae SKY197-pL101 polyadenylation reporter, beta-gal luminescence; efflux-impaired pdr1/pdr3 knockout yeast; score 100 = 6 SD above DMSO. activity score, % at 12 µM. AID 1875, 2009;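 active means lowest replicate activity score at least 50, where 100 means six control SD above control mean; inconclusive means lowest score under 50 but half or more replicates reach 50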;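 further: yeast exposed to compound for 9 h at 30 °C; higher score means more reporter readthrough which indicates perturbed polyadenylation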
NALP1 yeast inh = NALP1 inflammasome inhibitors in reconstituted yeast, colorimetric, S. cerevisiae, triplicate retest; S. cerevisiae NALP1/ASC/caspase-1 growth, X-gal OD620, 72 h; inhibition, % at 10 µM; 280,000 compounds, 0.61% hits; in the data active means inhibition mostly above about 24%, no sharp cut-off; inactive means mostly below about 32%
APOBEC3G inh = APOBEC3G DNA deaminase inhibitors, primary screen, biochemical, fluorescence, single-stranded DNA substrate, uHTS. DNA dC->dU-editing enzyme APOBEC-3G (Homo sapiens), Q9HC16. recombinant A3G, ssDNA deamination FAM/TAMRA fluorescence. inhibition, % at 20 µM. 330,000 compounds, 0.28% hits. AID 493012, 2011;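 active means inhibition of at least 40% at 20 µM, with no more than 30% in the related APOBEC3A deaminase screen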
Target sequence (Q9HC16 whole entry, looked up): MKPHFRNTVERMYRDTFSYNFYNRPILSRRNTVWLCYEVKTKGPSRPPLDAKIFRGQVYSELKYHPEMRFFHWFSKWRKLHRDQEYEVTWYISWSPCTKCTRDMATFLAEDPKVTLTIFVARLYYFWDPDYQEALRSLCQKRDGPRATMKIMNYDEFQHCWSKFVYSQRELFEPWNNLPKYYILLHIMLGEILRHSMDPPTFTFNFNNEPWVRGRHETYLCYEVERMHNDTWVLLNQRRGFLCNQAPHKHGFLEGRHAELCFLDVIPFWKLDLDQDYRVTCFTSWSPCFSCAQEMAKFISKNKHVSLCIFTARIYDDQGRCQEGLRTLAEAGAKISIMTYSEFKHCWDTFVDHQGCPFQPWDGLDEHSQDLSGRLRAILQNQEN
APOBEC3G confirm = APOBEC3G deaminase inhibitor retest, confirmation, biochemical, fluorescence, single-stranded DNA substrate, single concentration; shares compounds with APOBEC3G inh; recombinant A3G ssDNA deaminase, UDG/FAM-TAMRA fluorescence; inhibition, % at 20 µM; 890 compounds, 72% hits;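 active means inhibition reaching a set limit in any replicate at 20 µM, the limit being 80% of the first screen's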
UDG ctr A3G = E. coli UDG inhibitors, confirmation, counter-screen for APOBEC3G inhibitor project, biochemical, single concentration, fluorescence, FAM/TAMRA oligo; inhibition, % at 20 µM; UDG counterscreen; shares compounds with APOBEC3G inh; 710 tested, under 10 active; AID 504715, 2011;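 active means compounds giving 40% or more inhibition at 20 µM in any one of the three replicates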;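 further: inhibitors lower the FAM signal released by uracil excision and alkaline cleavage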
Target sequence (P12295 whole entry, looked up): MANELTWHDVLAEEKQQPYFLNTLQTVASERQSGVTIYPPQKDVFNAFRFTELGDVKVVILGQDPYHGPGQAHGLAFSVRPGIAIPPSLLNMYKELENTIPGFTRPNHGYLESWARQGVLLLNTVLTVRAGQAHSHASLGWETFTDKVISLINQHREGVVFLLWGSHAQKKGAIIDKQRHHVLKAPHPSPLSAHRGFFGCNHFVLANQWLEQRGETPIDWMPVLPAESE
Hits are given with their value; i = inactive; ? = inconclusive; nt = not tested or not shown. Hits are enriched below; roughly 1.2% of the tested compounds scored in any of these assays.

SMILES	A3A deaminase	PolyA inh	NALP1 yeast inh	APOBEC3G inh	APOBEC3G confirm	UDG ctr A3G
O=C(Nc1nc(-c2ccccn2)cs1)Nc1ccc(F)cc1F	i	i	i	60	68	i
S=C(c1ccc(-c2ccccc2Cl)o1)N1CCOCC1	i	i	i	61	55	i
CCC(=O)N1CCc2cc(S(=O)(=O)N(C)c3ccc(Br)cc3)ccc21	i	i	i	i	nt	nt
CC1(C)CC(=O)C(C(=O)c2ccccc2)C(=O)C1	i	i	i	i	nt	nt
Cn1c(SCc2ccccc2)nnc1-c1ccc(O)cc1	i	i	i	i	nt	nt
CCCCCCCCCn1c2c(c(=N)c3c1CCC3)CCCC2	i	i	i	i	nt	nt
CCCCN(C(=O)CCC(=O)Nc1cc(C)on1)C(C(=O)NC1CCCC1)c1ccccc1OCC (stereo not given)	i	i	i	i	nt	nt
Nc1ncnc(Nc2ccc(F)cc2)n1	i	i	i	i	nt	nt
C=CCn1c(-c2cccc([N+](=O)[O-])c2)n[nH]c1=S	i	i	i	43	68	i
Cc1ccc(Nc2nnns2)cc1	i	i	i	41	27	i
CN(C)CCOC(c1ccccc1)c1ccccc1	i	i	nt	i	nt	nt
CC1CCN(C(=S)c2ccccc2O)CC1	i	i	i	49	42	i
Cc1c(NC(=O)c2cccc(F)c2)c(=O)n(-c2ccccc2)n1C	i	i	i	i	nt	nt
COc1ccccc1N/C=C/c1onc(C)c1[N+](=O)[O-]	i	i	i	i	nt	nt
C=CCn1c(-c2sccc2C)n[nH]c1=S	i	i	i	44	i	nt
CCc1ccc(C(=O)NNC(=O)OC)cc1	i	i	i	i	nt	nt
CC(C)(C)Cc1nnc(NC(=O)CSc2ccccc2)s1	i	i	i	i	nt	nt
Cc1ccc(S(=O)(=O)NCCC(=O)NNc2c(F)c(F)cc(F)c2F)cc1	i	nt	nt	i	nt	nt
CCOC(=O)c1cc2sc(C)cc2n1CC(=O)N1CCN(C(=O)c2ccco2)CC1	i	i	i	i	nt	nt
O=C(NN1C(=O)c2cc(Br)ccc2NC1c1ccccc1Cl)c1ccncc1 (stereo not given)	i	i	i	i	nt	nt
CC(=O)Nc1ccc(Nc2cc(C)c3ccccc3n2)cc1	i	i	i	i	nt	nt
C=C(C)C(=O)Nc1cccc(C2=NOC3(C2)C[C@@H](C(N)=O)N(C(=O)c2ccc(OC)cc2)C3)c1 (stereo not given in full)	i	i	i	81	100	nt
O=[N+]([O-])c1cnccc1Nc1ccc(F)cc1	i	i	i	i	nt	nt
Cc1ccc(C)c(-n2sc3ccc(F)cc3c2=O)c1	i	nt	nt	56	61	i
COc1ccc(/C=N/n2c(-c3cc(C)[nH]n3)n[nH]c2=S)cc1OC	i	i	i	43	63	i
SMILES	A3A deaminase	PolyA inh	NALP1 yeast inh	APOBEC3G inh	APOBEC3G confirm	UDG ctr A3G
C=C(C)C(=O)Nc1cccc(C2=NOC3(C2)C[C@@H](C(N)=O)N(C(=O)[C@H]2CCC(=O)N2)C3)c1 (stereo not given in full)	i	i	i	43	46	i
O=c1c2cc(F)ccc2sn1-c1ccc(F)cc1	i	nt	nt	72	78	i
C=CCn1c(-c2cccc(Cl)c2)n[nH]c1=S	i	i	i	49	86	i
CC(/C=N/n1c(-c2cc(C)[nH]n2)n[nH]c1=S)=C\c1ccccc1	i	i	i	44	i	nt
CSc1nc2c(c(=O)[nH]c(=O)n2C)n1Cc1ccccc1Cl	i	i	i	i	nt	nt
Cc1c2cnn(CC(=O)Nc3c(F)c(F)cc(F)c3F)c(=O)c2c(C)n1Cc1ccccc1F	i	i	i	45	48	i
Cc1ccc(OCC(=O)NC(=S)Nc2ccc(S(=O)(=O)Nc3cc(C)on3)cc2)c(Br)c1	i	i	i	i	nt	nt
C=CCn1c(OCc2ccccc2)n[nH]c1=S	i	?	i	41	67	i
Cc1[nH]n(-c2ccccc2)c(=O)c1C(c1cccc([N+](=O)[O-])c1)c1c(C)[nH]n(-c2ccccc2)c1=O	i	i	i	i	nt	nt
O=C(CSc1ncccn1)N1CCN(C(=O)CSc2ncccn2)CC1	i	i	i	i	nt	nt
Cc1cc(-c2n[nH]c(=S)n2/N=C/c2ccc(C)o2)n[nH]1	i	i	i	40	84	i
CCCCCC(O)CCc1n[nH]c(=S)n1-c1ccccc1 (stereo not given)	i	i	i	41	58	i
O=C(NCCc1cn2ccsc2n1)C1CCCCC1	i	i	nt	i	nt	nt
CSc1nc2c(c(=O)[nH]c(=O)n2C)n1Cc1ccc(Cl)cc1	i	i	i	53	56	i
CCN1CCN(C(=O)c2cccc(OC3CCN(S(C)(=O)=O)CC3)c2)[C@@H](C)C1=O	i	i	i	i	nt	nt
COc1cccc(NC(=O)CCc2nc(-c3ccccc3F)no2)c1	i	i	i	i	nt	nt
O=C(NCCS(=O)(=O)N1CCN(c2ccccc2)CC1)C1CCCC1	i	i	nt	i	nt	nt
Cc1ccc(NNC(=O)c2ccno2)c(C)c1	i	i	i	46	i	i
C[C@@H]1CC[C@@]2(O[C@@H](CCO)C[C@H](O)[C@H]2O)O1	i	i	nt	i	nt	nt
CC(NC(=O)CSc1ccccc1)c1ccccc1 (stereo not given)	i	i	i	i	nt	nt
C=C(C)C(=O)Nc1cccc(C2=NOC3(C2)C[C@@H](C(N)=O)N(C(=O)CCCCC)C3)c1 (stereo not given in full)	i	i	i	86	94	i
C=C(C)Cn1c(-c2cccc([N+](=O)[O-])c2)n[nH]c1=S	i	i	i	44	75	i
CCOC(=O)c1[nH]c(C)c(CCC(=O)OC)c1C	i	i	i	i	nt	nt
COc1ccc(/C=N/n2c(-c3cc(C)[nH]n3)n[nH]c2=S)cc1	i	i	i	46	91	i
C=C(C)Cn1c(-c2cccs2)n[nH]c1=S	i	i	i	55	55	i
CC1CCN(C(=O)c2[nH]cnc2C(=O)Nc2nccs2)CC1	i	nt	nt	i	nt	nt
O=C(OCc1cc(=O)n2c(n1)sc1ccccc12)c1ccc2c(=O)n3c(nc2c1)CCC3	i	i	i	i	nt	nt

Screening results from PubChem BioAssay.
